IEC-6 cytotox = IEC-6 cytotoxicity, counter-screen for KLF5 inhibitors; luminescence viability; inhibition, % at 5 µM; 290,000 tested, 0.78% active;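 further: 0% = plate median of test compound wells and 100% = cytotoxic reference compound wells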
aSyn UTR inh = 5' untranslated region of α-synuclein, MLPCN primary screen; 300,000 tested, 0.82% active; AID 1813; alpha-synuclein 5'UTR reporter, inhibitor activity; inhibition, % (tested at 7.5 µM); in the data active means inhibition above about 60%;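 further: H4 neuroglioblastoma cells stably carrying SNCA 5'UTR luciferase fusion; 0% = DMSO wells and 100% = positive control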
KLF5 inh = kruppel-like factor 5 inhibition | 290,000 tested, 0.23% active | DLD-1 KLF5 promoter-luciferase reporter, luminescence | AID 1700 | inhibition, % at 5 µM;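 active means inhibition above a per-plate limit of that plate's mean compound inhibition plus 3 SD, cut at about 60% in these data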;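 further: 0% = DMSO wells and 100% = LY294002 at 200 µM; higher means less KLF5 promoter-driven luciferase light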
APP 5UTR inh = APP translation inhibition; SH-SY5Y APP 5'UTR-luciferase reporter, luminescence; inhibition, % at 2 µM; 190,000 tested, 0.82% active; AID 1285;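 active means inhibition above a set limit, derived from the sample mean plus 3 SD, cut at about 45% in these data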
BaF3 parental = reduces parental Ba/F3 cell viability, JAK2V617F counter-screen. inhibition, % at 5.6 µM. 220,000 tested, 1.1% active. CellTiter-Glo ATP luminescence. AID 1486;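 active means inhibition above a per-campaign cutoff, the mean inhibition of all tested compounds plus 3 SD, cut at about 27% in these data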;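 further: 0% = DMSO wells and 100% = JAK Inhibitor I control wells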
Ba/F3 V617F tox = lowers viability of Ba/F3 cells expressing EpoR and JAK2V617F; ATP luminescence; 220,000 tested, 1.1% active; inhibition, % at 5.6 µM;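 active means inhibition above the campaign mean plus 3 SD over all tested compounds, cut at about 24% in these data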;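 further: cytokine-independent growth of Ba/F3 cells driven by EpoR plus mutant JAK2; 0% = DMSO-treated cells and 100% = JAK inhibitor I control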
IEC-6 tox confirm = IEC-6 cytotoxicity, confirmation assay. shares compounds with IEC-6 cytotox. IEC-6 rat intestinal epithelial viability, luminescence. inhibition, % at 5 µM. 1,900 tested, 63% active;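 further: 0% = vehicle and 100% = reference cytotoxic drug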
* marks the source's active call; other numbers are inactive results; ? = inconclusive; / = no result given. Compounds with a hit are over-represented: about 2.1% of the library has one in this group of screens. Unless noted, no stated cut-off is given here; in the data, active means inhibition above about 22%; inactive means the rest.

SMILES	IEC-6 cytotox	aSyn UTR inh	KLF5 inh	APP 5UTR inh	BaF3 parental	Ba/F3 V617F tox	IEC-6 tox confirm
N#CC(C#N)=C(N)CSc1cccc[n+]1[O-]	24*	-27	-19	-17	6	-2	-3
O=C(O)CCNc1ccc(NCCC(=O)O)c2c1C(=O)c1ccccc1C2=O	24*	15	-1	/	/	/	10
O=c1[nH]c(/C=C/c2ccccc2F)nc2ccccc12	79*	59	24	/	/	/	63*
Cn1c(CNC(=O)CNC(=O)Cc2ccc(F)cc2)cc(=O)n(C)c1=O	-4	3	-23	/	/	/	/
COc1nn(-c2ccccc2)c(=O)c(Cl)c1Cl	100*	-347	-7	/	/	/	23*
O=C1C(NS(=O)(=O)c2ccc(Br)cc2)=C(N2CCCCC2)C(=O)c2ccccc21	1	26	-36	/	/	/	/
CCOC(=O)c1nc(NNC(=O)c2ccc([N+](=O)[O-])cc2)sc1C	38*	62*	53	/	/	/	21
Cc1ccccc1NC(=O)CSc1nc2scc(C)c2c(=O)[nH]1	37*	-8	-16	/	/	/	21
[O-][n+]1c2c(nc3c1-c1ccccc1C3O)CCCC2 (configuration not stated)	3	-77	-35	-19	3	-3	/
C#CCn1cc(/C=N/NC(=O)COc2cccc3cccnc23)c2ccccc21	8	-38	-33	-13	9	4	/
O=C1CCCN1c1ccc(S(=O)(=O)NCCOc2ccccc2)cc1	1	0	-9	3	5	2	/
CCCOc1ccc(S(=O)(=O)n2cc(F)c(=O)[nH]c2=O)cc1	44*	-5	-5	/	/	/	7
CC1CCN(c2ccccc2NC(=O)c2ccc([N+](=O)[O-])o2)CC1	5	-10	-6	/	/	/	/
COc1ccc(CC(=O)Nc2cccc3c2CCCC3)cc1	4	8	-3	/	/	/	/
O=C(N/N=C/c1cccs1)c1ccc2ccccc2c1	29*	-240	-55	/	/	/	12
CCN(Cc1ccccc1)C(=O)c1cc(S(=O)(=O)N2CCOCC2)cn1C	-9	0	4	/	/	/	/
O=C(N/N=C/c1ccc([N+](=O)[O-])o1)c1cc(-c2ccc(-c3ccccc3)cc2)nc2ccccc12	36*	76*	32	90*	62*	64*	52*
O=C(O)c1ccc(CSc2nnnn2-c2ccc(F)cc2)cc1	-2	11	-23	/	/	/	/
COc1ccc(OC)c(/C=N\NC(=O)c2ccc(-c3ccccc3)cc2)c1	5	/	-18	/	/	/	/
CCc1ccc(C(=O)NNC(=O)CN2C(=O)NC(CC)(c3ccccc3)C2=O)cc1 (configuration not stated)	/	4	/	/	/	/	/
COc1ccc(N2CCCC2)c(NC(=O)c2ccc([N+](=O)[O-])o2)c1	33*	-70	-11	/	/	/	13
Cc1ccc(C(=O)c2coc3ccc(O)cc23)cc1	-4	-64	-100	/	/	/	/
CCn1c(=O)c2ccccc2n2c(SCC(=O)N3CCc4ccccc4C3)nnc12	-3	-26	-1	1	2	-2	/
O=C1C=C(NCCN2CCOCC2)C(=O)c2cnccc21	99*	131*	30	13	11	8	100*
CCn1nc(C)c(CN2CCC(C(=O)Nc3cccc(-c4cccc(Cl)c4)c3)CC2)c1C	6	-17	-47	/	/	/	/
SMILES	IEC-6 cytotox	aSyn UTR inh	KLF5 inh	APP 5UTR inh	BaF3 parental	Ba/F3 V617F tox	IEC-6 tox confirm
COc1ccc(C(=O)N[C@H](C(=O)Nc2nc3ccccc3[nH]2)C(C)C)cc1	63*	106*	-25	77*	61*	42*	59*
COc1ccc2[nH]c3c(N4CCc5ccccc5C4)ncnc3c2c1	77*	43	40	/	78*	76*	66*
CCOc1ccc(NC(=O)c2cc(=O)[nH]c3ccccc23)cc1	-1	17	-27	/	/	/	/
CCOC(=O)N=Nc1c2ccccc2c2nc3no[nH]c3nc12	100*	119*	1	94*	14	4	102*
O=C(Nc1nccs1)c1ccc(COc2c(F)c(F)cc(F)c2F)cc1	4	-107	-47	/	/	/	/
Cc1ccc2c(c1)sc(-c1ccc(N(C)C)cc1)[n+]2C	44*	4	33	/	/	/	30*
O=C(Nc1ccc(Cl)cn1)c1cccc(F)c1	23*	-204	-56	-54	18	18	33*
CC(C)C(=O)Nc1c2c(nc3c1CCC3)CCCC2	0	1	-28	12	10	1	/
CC(=O)Nc1ccc(NC2=CC(=O)c3ccccc3C2=O)cc1	97*	-46	-130	/	/	/	-1
O=C(Nc1ccc2oc(-c3ccncc3)nc2c1)c1ccc([N+](=O)[O-])o1	95*	-118	-17	/	/	/	17
CCc1nc(N)nc(N)c1-c1ccc(Cl)cc1	49*	85*	13	-9	97*	97*	36*
Cc1ccc(NC(=O)c2cc(-n3cnnc3)ccc2Cl)cc1	-2	-12	-18	7	3	-2	/
COc1ccc(OC)c(N/C(C)=C/C(=O)c2ccccc2)c1	-16	-113	-32	-77	-1	-2	/
CCn1c(COC(=O)CNC(=O)c2cc(OC)c(OC)c(OC)c2)nc2cc(S(=O)(=O)N(C)C)ccc21	/	4	/	/	/	/	/
Cc1cc(NC(=O)c2ccc([N+](=O)[O-])o2)ccc1NC(=O)c1ccco1	87*	-110	10	79*	78*	83*	25*
CCN1/C(=C/c2ccc3cc(C)ccc3[n+]2CC)Sc2cc(C)c(C)cc21	39*	/	-1	46*	89*	100*	29*
CN(Cc1ccccc1)C1=CC(=[N+]2CCCCC2)CC(C)(C)C1	34*	-20	20	/	79*	98*	19
CN(C)CCCN1C(=O)c2cccc3c([N+](=O)[O-])ccc(c23)C1=O	39*	/	10	80*	79*	95*	27*
Cc1ccc(S(=O)(=O)Nc2ccccc2-c2ccccc2)cc1	55*	?	54	90*	71*	69*	51*
CCOCCCNC(=O)c1cc(Nc2ccc(OC)cc2OC)nc2ccccc12	0	9	-22	/	/	/	/
CC(C)C(=O)N1CCN(c2ccc(NC(=O)c3ccc([N+](=O)[O-])o3)cc2)CC1	24*	35	9	57*	33*	67*	14
Cc1sc2ncnc(N3CCC(C)CC3)c2c1C	2	47	0	-6	4	-1	/
COc1ccc(Cc2[nH]n3c(=O)cc(C)nc3c2-c2ccccc2)cc1	-2	9	-10	-13	5	-2	/
O=C(N/N=C/c1c[nH]c2ccccc12)c1cc(-c2ccc(-c3ccccc3)cc2)n[nH]1	-6	-146	-67	-70	3	-2	/
COc1cccc(NC(=O)c2nc(S(C)(=O)=O)ncc2Cl)c1	100*	-26	30	/	/	/	17
COCCCNC(=O)Cc1c(C)c2c(cc(C)c3c(C(C)(C)C)coc32)oc1=O	84*	28	61	/	/	/	59*

High-throughput results deposited in PubChem by several laboratories.
